Records with an inconclusive call do not appear. Activity calls are given as the source filed them. Unless noted, the call rests on the fitted dose curve; in most records, active means well fitted curve in the direction sought with a large enough effect; inconclusive means small, poorly fitted or top-dose-only effect, or another doubt; inactive means no such curve, though single readings can be large; an effect the other way counts as inactive or inconclusive.
How the values were obtained:
PAD = assay: qHTS profiling for inhibitors of Plasmodium falciparum proliferation (AID 504749); further: nearly all actives have a fitted effect of over 60% in size; settings: P. falciparum in erythrocytes, SYBR Green DNA, 72 h; series mostly up to 28.7 µM
In short: (§1)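 Infected RBCs, 0.3% parasitemia/2.5% Hct final; cpd 72 h, 37 C, 5% CO2; lysis buffer with saponin/triton/SYBR Green I, o/n RT dark; FI 485/535; norm. to artemisinin (0.29 uM) and DMSO.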

PC15 = assay: as above; settings: P. falciparum in erythrocytes, SYBR Green DNA, 72 h; series mostly up to 28.7 µM
In short: as §1

PC49 = assay: as above; settings: P. falciparum in erythrocytes, SYBR Green DNA, 72 h; series mostly up to 28.7 µM
In short: as §1

SC27B = assay: as above; settings: P. falciparum in erythrocytes, SYBR Green DNA, 72 h; series mostly up to 28.7 µM
In short: as §1

TAB109 = assay: as above; settings: P. falciparum in erythrocytes, SYBR Green DNA, 72 h; series mostly up to 28.7 µM
In short: as §1

TAB113 = assay: as above; settings: P. falciparum in erythrocytes, SYBR Green DNA, 72 h; series mostly up to 28.7 µM
In short: as §1

TAB165 = assay: as above; settings: P. falciparum in erythrocytes, SYBR Green DNA, 72 h; series mostly up to 28.7 µM
In short: as §1

W2 = assay: as above; settings: P. falciparum in erythrocytes, SYBR Green DNA, 72 h; series mostly up to 28.7 µM
In short: as §1

[1] = biological target: Glucocorticoid receptor (Homo sapiens) (UniProt P04150); assay: GR-GFP Redistribution (AID 450;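 active means compounds whose dose series gives a full or clear partial fitted curve of increased nuclear translocation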; further: potency means the concentration at half of the fitted maximal effect)
[2] = biological target: Glucocorticoid receptor (Homo sapiens) (UniProt P04150); assay: GR-EFC Redistribution (AID 451; calls by dose curve; further: potency means the concentration at half of the fitted maximal effect); settings: CHO-K1 GR-EFC translocation, beta-gal luminescence, 2 h
In short: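 Translocation of GR-ED fusion to nuclear EA restores b-gal, read by luminescence after 1 h room-temperature detection. Engineered CHO-K1 biosensor cells, 1,000/well, exposed 2 h at 37 C to titrations up to 46 uM final.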

[3] = biological target: Cytochrome P450 3A4 (Homo sapiens) (UniProt P08684); assay: qHTS Assay for Inhibitors and Substrates of Cytochrome P450 3A4 (AID 884); further: potency means the concentration at half of the fitted maximal effect; nearly all actives have a fitted effect of over 50% in size
In short: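 20 nM human CYP3A4 with 25 uM Luciferin-PPXE (at KM) in 200 mM KPO4, preincubated 10 min with compound; NADPH regeneration started a 60 min RT reaction. Luciferin detected by luminescence, normalized to 57 uM ketoconazole as full inhibition.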

[4] = biological target: Cytochrome P450 2C19 (Homo sapiens) (UniProt P33261); assay: qHTS Assay for Inhibitors and Substrates of Cytochrome P450 2C19 (AID 899); further: nearly all actives have a fitted effect of over 60% in size; further: potency means the concentration at half of the fitted maximal effect
In short: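 5nM enzyme + 10uM Luciferin-H EGE (=KM), 50mM KPO4; cpd pin-transferred, 10 min 37C; NADPH regen, 60 min 37C; stopped w/ luciferin detection reagent, 20 min; luminescence. Normalized to 57uM ketoconazole (AC100).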

[5] = biological target: DNA dC->dU-editing enzyme APOBEC-3G (Homo sapiens) (UniProt Q9HC16); assay: qHTS for inhibitors of Vif-A3G interactions: Validation (AID 588379)
In short: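 HeLa cells stably expressing Vif and A3G-eYFP, 700 cells/well, incubated overnight at 37 deg C, then exposed to compound overnight at 37 deg C. Inhibition of Vif-mediated degradation read as increased yellow fluorescence (Ex 488/Em 500-530) by laser-scanning cytometry.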

[6] = biological target: Tyrosyl-DNA phosphodiesterase 1 (Homo sapiens) (UniProt Q9NUW8); assay: Confirmation Assay for Inhibitors of Tyrosyl-DNA Phosphodiesterase (TDP1) (AID 489007); settings: recombinant human TDP1 enzymatic activity, dose-response; further: potency means the concentration at half of the fitted maximal effect; nearly all actives have a fitted effect of over 40% in size
In short: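 Recombinant human Tdp1 (1 nM final), expressed in E. coli, preincubated 15 min with compound. Then 15 nM 5'-biotin/3'-phosphotyrosine-FITC DNA substrate added for 5 min at room temperature. AlphaScreen beads (10 ug/ml) added for 10 min; cleavage gives signal loss.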

[7] = biological target: 3',5'-cyclic-AMP phosphodiesterase 4B (Homo sapiens) (UniProt Q07343); assay: qHTS Assay for Inhibitors of PDE-IV (AID 607; active means well fitted activation curve with a large enough effect in the main read-out, with a control signal flat, not every such curve was filed as active)
In short: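 HEK293 ACTOne cells with CNG channel (1000/well), endogenous PDE4; membrane potential dye, compounds up to 22.9 uM final. Fluorescence Ex 535/Em 590; RO 20-1724 (100 uM final) as reference.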

[8] = biological target: Cytochrome P450 2C9 (Homo sapiens) (UniProt P11712); assay: qHTS Assay for Inhibitors and Substrates of Cytochrome P450 2C9 (AID 883); further: nearly all actives have a fitted effect of over 60% in size
In short: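 Inhibition of CYP2C9 is scored as loss of luminescence, with 57uM sulphaphenazole defining 100% inhibition. Substrate Luciferin-H is used at 100uM, equal to its KM; enzyme at 10nM in 25mM KPO4, 60 min at 37C with NADPH regeneration.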

[9] = biological target: Cytochrome P450 2D6 (Homo sapiens) (UniProt P10635); assay: qHTS Assay for Inhibitors and Substrates of Cytochrome P450 2D6 (AID 891);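 further: luciferin methyl ether substrate demethylated by CYP2D6 with NADPH regeneration; nearly all actives have a fitted effect of over 60% in size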
In short: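 Human CYP2D6 (5 nM) with 30 uM Luciferin-ME EGE (at Km) in 100 mM KPO4, compound preincubated 10 min, then NADPH regeneration system for 60 min at room temperature. Luciferin read by luminescence; normalized to 1.43 uM quinidine.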

[10] = biological target: Mitogen-activated protein kinase 10 (Mus musculus) (UniProt Q61831); assay: JNK3 AlphaScreen Assay (AID 530; active means well fitted curve in either direction with a large enough effect, not every such curve was filed as active;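 further: kinase came from lysate of stimulated human HepG2 cells; signal reports phosphorylation of biotinylated GST-cJun 1-79 at Ser73 with 10 µM ATP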)
In short: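 Compound titrations were preincubated 15 minutes at room temperature with substrate, antibody and pre-activated JNK3-containing HepG2 lysate. Reactions were started with 10 uM ATP and stopped with EDTA-containing bead buffer for AlphaScreen detection.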

Measured: Potency

Chain of 3',5'-cyclic-AMP phosphodiesterase 4B (Homo sapiens) (Q07343 whole entry, looked up): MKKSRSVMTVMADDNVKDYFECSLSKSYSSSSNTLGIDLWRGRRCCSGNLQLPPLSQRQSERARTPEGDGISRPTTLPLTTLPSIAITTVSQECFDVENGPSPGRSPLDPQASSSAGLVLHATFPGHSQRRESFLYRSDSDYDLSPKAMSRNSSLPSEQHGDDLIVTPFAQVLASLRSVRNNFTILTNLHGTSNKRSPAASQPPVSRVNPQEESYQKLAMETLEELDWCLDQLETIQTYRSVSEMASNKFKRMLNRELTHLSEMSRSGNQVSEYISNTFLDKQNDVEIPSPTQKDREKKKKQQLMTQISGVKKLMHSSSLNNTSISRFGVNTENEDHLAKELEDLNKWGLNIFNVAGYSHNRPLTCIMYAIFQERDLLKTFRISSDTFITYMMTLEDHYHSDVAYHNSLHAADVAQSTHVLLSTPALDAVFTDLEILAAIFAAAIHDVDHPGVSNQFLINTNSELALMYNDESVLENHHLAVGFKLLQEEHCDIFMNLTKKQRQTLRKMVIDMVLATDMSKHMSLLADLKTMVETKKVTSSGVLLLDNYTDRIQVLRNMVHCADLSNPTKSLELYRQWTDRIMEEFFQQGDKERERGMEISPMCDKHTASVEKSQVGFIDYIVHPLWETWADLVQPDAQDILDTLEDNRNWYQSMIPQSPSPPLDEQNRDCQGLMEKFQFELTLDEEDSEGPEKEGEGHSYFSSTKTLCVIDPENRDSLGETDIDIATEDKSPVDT
Chain of Glucocorticoid receptor (Homo sapiens) (P04150 whole entry, looked up, the tested form may be a part): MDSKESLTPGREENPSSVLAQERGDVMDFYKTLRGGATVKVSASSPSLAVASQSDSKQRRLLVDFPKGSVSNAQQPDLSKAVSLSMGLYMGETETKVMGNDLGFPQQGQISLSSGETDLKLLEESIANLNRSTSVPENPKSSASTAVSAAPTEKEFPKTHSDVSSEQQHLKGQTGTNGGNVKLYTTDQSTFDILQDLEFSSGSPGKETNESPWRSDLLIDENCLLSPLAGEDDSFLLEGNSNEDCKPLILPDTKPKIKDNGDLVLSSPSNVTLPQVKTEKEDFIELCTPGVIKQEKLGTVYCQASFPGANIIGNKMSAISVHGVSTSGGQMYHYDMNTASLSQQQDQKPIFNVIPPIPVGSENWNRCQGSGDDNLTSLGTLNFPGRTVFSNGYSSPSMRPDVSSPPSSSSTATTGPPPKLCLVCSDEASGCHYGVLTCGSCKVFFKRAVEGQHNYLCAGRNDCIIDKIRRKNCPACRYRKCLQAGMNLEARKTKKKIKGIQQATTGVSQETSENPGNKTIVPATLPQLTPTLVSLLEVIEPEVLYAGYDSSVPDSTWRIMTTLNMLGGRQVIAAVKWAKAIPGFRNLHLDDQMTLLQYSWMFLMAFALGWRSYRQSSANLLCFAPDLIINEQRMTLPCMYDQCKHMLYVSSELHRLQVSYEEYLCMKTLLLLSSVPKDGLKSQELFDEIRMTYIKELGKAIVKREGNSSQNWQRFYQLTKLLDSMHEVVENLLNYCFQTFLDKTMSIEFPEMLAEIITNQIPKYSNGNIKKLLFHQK
Chain of Cytochrome P450 2C19 (Homo sapiens) (P33261 whole entry, looked up): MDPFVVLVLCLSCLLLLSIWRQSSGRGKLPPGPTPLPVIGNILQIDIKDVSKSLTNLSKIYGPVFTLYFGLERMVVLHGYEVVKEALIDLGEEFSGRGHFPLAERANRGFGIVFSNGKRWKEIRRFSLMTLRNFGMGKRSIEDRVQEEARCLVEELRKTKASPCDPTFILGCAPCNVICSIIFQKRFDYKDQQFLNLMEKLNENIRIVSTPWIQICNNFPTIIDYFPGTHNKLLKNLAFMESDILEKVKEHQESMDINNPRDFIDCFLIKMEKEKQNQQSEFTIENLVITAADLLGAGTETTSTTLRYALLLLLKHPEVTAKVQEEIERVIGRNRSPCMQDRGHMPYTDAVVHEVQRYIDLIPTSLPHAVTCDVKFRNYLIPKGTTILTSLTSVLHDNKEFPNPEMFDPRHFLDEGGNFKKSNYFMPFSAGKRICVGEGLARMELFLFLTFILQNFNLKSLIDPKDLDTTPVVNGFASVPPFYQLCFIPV
Chain of Cytochrome P450 2D6 (Homo sapiens) (P10635 whole entry, looked up): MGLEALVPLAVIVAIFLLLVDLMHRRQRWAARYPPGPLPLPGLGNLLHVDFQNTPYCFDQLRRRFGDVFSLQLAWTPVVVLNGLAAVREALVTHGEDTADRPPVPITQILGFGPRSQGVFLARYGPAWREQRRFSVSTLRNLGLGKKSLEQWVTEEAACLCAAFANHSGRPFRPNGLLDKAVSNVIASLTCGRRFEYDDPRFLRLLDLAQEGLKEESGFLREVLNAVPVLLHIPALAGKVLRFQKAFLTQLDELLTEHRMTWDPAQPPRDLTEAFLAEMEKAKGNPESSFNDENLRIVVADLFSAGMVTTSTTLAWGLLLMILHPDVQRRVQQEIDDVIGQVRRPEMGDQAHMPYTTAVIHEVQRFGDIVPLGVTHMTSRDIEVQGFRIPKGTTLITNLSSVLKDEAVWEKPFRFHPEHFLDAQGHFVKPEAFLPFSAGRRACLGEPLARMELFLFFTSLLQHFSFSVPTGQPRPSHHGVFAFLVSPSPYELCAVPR
Chain of Cytochrome P450 2C9 (Homo sapiens) (P11712 whole entry, looked up): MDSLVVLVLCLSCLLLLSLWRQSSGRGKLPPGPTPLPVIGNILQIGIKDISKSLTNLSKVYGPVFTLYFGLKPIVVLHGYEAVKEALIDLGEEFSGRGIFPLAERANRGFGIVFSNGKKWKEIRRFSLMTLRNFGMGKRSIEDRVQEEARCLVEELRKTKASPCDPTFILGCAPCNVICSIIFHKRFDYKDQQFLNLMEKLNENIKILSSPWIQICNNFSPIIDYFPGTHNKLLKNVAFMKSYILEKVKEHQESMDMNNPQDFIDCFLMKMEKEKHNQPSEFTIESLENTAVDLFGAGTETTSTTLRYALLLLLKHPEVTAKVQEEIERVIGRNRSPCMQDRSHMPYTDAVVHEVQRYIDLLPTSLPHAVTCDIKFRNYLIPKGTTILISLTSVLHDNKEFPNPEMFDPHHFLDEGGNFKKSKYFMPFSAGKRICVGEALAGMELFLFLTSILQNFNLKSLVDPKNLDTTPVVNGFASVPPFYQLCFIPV
Chain of DNA dC->dU-editing enzyme APOBEC-3G (Homo sapiens) (Q9HC16 whole entry, looked up): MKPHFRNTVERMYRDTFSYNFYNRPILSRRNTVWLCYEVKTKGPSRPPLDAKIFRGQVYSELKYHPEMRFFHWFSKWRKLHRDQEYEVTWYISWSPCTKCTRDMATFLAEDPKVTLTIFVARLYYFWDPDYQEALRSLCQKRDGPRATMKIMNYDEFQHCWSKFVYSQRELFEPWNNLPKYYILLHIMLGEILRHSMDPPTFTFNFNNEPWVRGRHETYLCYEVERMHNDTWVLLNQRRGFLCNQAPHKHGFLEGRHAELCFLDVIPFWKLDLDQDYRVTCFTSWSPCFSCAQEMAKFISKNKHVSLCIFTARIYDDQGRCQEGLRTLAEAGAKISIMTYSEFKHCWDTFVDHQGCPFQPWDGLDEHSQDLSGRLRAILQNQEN
Chain of Tyrosyl-DNA phosphodiesterase 1 (Homo sapiens) (Q9NUW8 whole entry, looked up): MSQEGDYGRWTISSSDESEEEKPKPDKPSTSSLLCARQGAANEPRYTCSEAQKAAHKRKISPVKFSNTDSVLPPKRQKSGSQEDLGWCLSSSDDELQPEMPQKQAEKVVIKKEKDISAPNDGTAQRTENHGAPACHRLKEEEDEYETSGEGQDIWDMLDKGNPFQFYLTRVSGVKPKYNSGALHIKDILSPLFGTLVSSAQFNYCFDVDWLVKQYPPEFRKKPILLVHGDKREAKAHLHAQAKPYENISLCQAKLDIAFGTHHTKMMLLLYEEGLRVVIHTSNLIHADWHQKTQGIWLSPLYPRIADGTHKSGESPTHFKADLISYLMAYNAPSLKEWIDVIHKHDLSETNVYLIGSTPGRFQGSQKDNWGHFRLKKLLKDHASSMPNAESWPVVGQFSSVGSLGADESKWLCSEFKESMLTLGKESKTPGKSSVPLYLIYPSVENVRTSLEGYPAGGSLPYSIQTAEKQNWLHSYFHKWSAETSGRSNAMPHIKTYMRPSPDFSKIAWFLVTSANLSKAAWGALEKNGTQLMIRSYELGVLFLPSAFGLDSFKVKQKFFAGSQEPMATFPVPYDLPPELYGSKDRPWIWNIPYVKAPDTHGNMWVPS
Chain of Cytochrome P450 3A4 (Homo sapiens) (P08684 whole entry, looked up): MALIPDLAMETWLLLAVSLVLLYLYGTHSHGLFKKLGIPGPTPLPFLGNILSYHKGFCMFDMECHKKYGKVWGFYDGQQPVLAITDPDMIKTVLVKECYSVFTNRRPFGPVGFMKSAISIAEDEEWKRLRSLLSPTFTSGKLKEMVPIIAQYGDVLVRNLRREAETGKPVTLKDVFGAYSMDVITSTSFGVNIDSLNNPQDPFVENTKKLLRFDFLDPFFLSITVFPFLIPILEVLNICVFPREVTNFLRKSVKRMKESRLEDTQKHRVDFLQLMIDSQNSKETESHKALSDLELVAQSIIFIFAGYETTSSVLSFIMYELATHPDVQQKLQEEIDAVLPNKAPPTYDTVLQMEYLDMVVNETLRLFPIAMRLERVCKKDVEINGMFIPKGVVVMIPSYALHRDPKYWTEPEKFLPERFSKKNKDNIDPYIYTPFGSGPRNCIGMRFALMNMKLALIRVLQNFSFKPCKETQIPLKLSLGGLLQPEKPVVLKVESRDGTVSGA

CCCC[C@H]1C(=O)N(c2ccccc2)N(c2ccc(O)cc2)C1=O
inactive: PAD | PC15 | PC49 | SC27B | TAB109 | TAB113 | TAB165 | W2

O=c1cc(-c2ccccc2)oc2c1ccc1ccccc12
active: [3] 12.6 µM | [4] 2 µM
inactive: [1] > 46 µM | [2] > 46 µM | [5]

Cc1nc(S/C(=C/c2ccc(OCc3ccc(C(=O)O)cc3)cc2)C(=O)O)n[nH]1
active: [6] 35.5 µM

NCCC[C@@H](CC(=O)N[C@@H]1CCCC[C@H]1C(=O)N[C@H](CC(=O)N[C@@H](CCC(=O)O)CC(=O)O)Cc1ccccc1)NC(=O)C[C@H](Cc1ccccc1)NC(=O)[C@@H]1CNCC[C@H]1N
inactive: [2] > 46 µM | [7] | [8] | [9] | [4]

NCCC[C@@H](CC(=O)N[C@@H]1CCNC[C@H]1C(=O)N[C@H](CC(=O)N[C@@H](CCC(=O)O)CC(=O)O)Cc1ccccc1)NC(=O)C[C@H](Cc1ccccc1)NC(=O)[C@@H]1CCCC[C@H]1N
inactive: [2] > 46 µM | [10] | [7] | [8] | [9] | [4]

CC(C)C[C@@H](CC(=O)N[C@@H](CCCN)CC(=O)N[C@@H]1CCNC[C@H]1C(=O)N[C@H](CC(=O)N[C@@H](CCC(=O)O)CC(=O)O)CC(C)C)NC(=O)[C@@H]1CCCC[C@H]1N
inactive: [2] > 46 µM | [10] | [7] | [9]
active: [4] 15.8 µM

NCCC[C@@H](CC(=O)N[C@@H]1CCCC[C@H]1C(=O)N[C@H](CC(=O)N[C@@H](CCC(=O)O)CC(=O)O)Cc1ccccc1)NC(=O)C[C@H](CO)NC(=O)[C@@H]1CCCC[C@H]1N
inactive: [2] > 46 µM | [7] | [9] | [4]
